Compounds with a hit are over-represented: about 0.45% of the library has one in this group of screens.
EPAC2 antag: qHTS for Antagonist of cAMP-regulated guanine nucleotide exchange factor 2 (EPAC2): primary screen | Rap guanine nucleotide exchange factor 4 (Homo sapiens), Q8WZA2 | EPAC2 GEF exchange of Rap1B-BODIPY-GDP, fluorescence | Potency, µM (titrated, usually from 114 µM), inactives show top-dose activity, negative = inhibition, hits mostly inhibitors | 360,000 compounds, 0.18% hits; also: % is scaled to controls: 0 for no effect and ±100 for the full control effect; nearly all actives have a fitted effect of over 45% in size
EPAC1 antag: qHTS for Antagonist of cAMP-regulated guanine nucleotide exchange factor 3 (EPAC1): primary screen | Rap guanine nucleotide exchange factor 3 (Homo sapiens), O95398 | EPAC1 GEF assay, Rap1b-BODIPY-GDP exchange fluorescence | Potency, µM (highest dose often 115 µM), inactives show at the top dose activity change, negative = inhibition, usual class: inhibitors | 360,000 compounds, 0.14% hits | AID 720709, 2013;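 also: plate controls were vehicle for no effect and positive control for full effect; nearly all actives have a fitted effect of over 50% in size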
EPAC2 ag: qHTS for Agonist of cAMP-regulated guanine nucleotide exchange factor 4 (EPAC2): primary screen. Rap guanine nucleotide exchange factor 4 (Homo sapiens), Q8WZA2. EPAC2 activation, biochemical qHTS; response scale: 100% = 6.5 mM cAMP response. Potency, µM (titrated, usually from 154 µM), for inactives: at the highest dose activation, hits mostly activators. 360,000 compounds, 0.079% hits; also: nearly all actives have a fitted effect of over 50% in size
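Nucleotide exchange monitored as fluorescence drop when BODIPY-GDP leaves Rap1B. Reaction: 100 nM EPAC2, 250 nM RAP1B-BODIPY-GDP, 50 uM GDP, room temperature, kinetic read over 30 min. Activity expressed relative to 6.5 mM cAMP.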
EPAC1 agonist: qHTS for Agonist of cAMP-regulated guanine nucleotide exchange factor 3 (EPAC1): primary screen. Rap guanine nucleotide exchange factor 3 (Homo sapiens), O95398. EPAC1 agonist qHTS, biochemical assay; response scale: 100% = response to 6.5 mM cAMP. Potency, µM (titrated, usually from 154 µM), for the others: top-dose activation, most hits filed as activators. 360,000 compounds, 0.073% hits. AID 720707, 2013; also: nearly all actives have a fitted effect of over 60% in size
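Fluorescent GDP-exchange assay: 100 nM EPAC1 with 250 nM Rap1B preloaded with BODIPY-GDP and 50 uM GDP; compounds tested as concentration series, 5 min at room temperature, then read every 5 min for 30 min (ex 480/em 540 nm); normalized to 6.5 mM cAMP.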
USP1-UAF1 inh: Inhibitors of USP1/UAF1: Primary Screen; Ubiquitin carboxyl-terminal hydrolase 1 (Homo sapiens), O94782; Potency, µM (doses to about 57.1 µM), without a hit: at the highest dose activity change, negative = inhibition, usual class: inhibitors; 390,000 compounds, 0.23% hits; recombinant USP1/UAF1, Ub-Rhodamine cleavage fluorescence; also: % is scaled to controls: 0 for no effect and ±100 for the full control effect; nearly all actives have a fitted effect of over 60% in size
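Step one: compound is pinned into 1nM USP1/UAF1 in HEPES pH 7.8 buffer with TCEP. Step two: 15 min room-temperature incubation. Step three: Ub-Rho (150nM final) starts cleavage, tracked by fluorescence over six one-minute reads.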
* hit, by the source's call; ? = inconclusive; · = not tested or not shown. Calls follow the shape of the dose curve; as a rule, active = well fitted curve in the direction sought with a large enough effect; inconclusive = small, poorly fitted or top-dose-only effect, or another doubt; inactive = no such curve, though single readings can be large; an effect the other way counts as inactive or inconclusive. Potency is read from the fitted curve at half-maximal effect.

SMILES	EPAC2 antag	EPAC1 antag	EPAC2 ag	EPAC1 agonist	USP1-UAF1 inh
COC(=O)CSc1nc(C)cc(Oc2ccccc2)n1	-12.2%	50.1µM*	9.7%	-25.2%	-1.1%
CCc1ccc(NC(=O)C(=O)NCC(c2cccnc2)N2CCN(Cc3ccccc3)CC2)cc1 (configuration not stated)	·	·	·	·	-9.8%
C#CCOCCOCCOCCNc1nc(N2CCN(C(=O)CCCCCCCCCCNC(=O)Cn3cc(C[C@@H](C)O)nn3)CC2)nc(N2CCN(C(=O)CCCCCCCCCCNC(=O)[C@@H]([C@H](C)CC)n3cc(CCCCCN)nn3)CC2)n1	-28.5%	50.1µM*	16.1%	19.0%	?
CCOc1ccccc1NC(=O)c1nc(SC(C)C)ncc1Cl	·	·	·	·	-16.0%
Cc1cc(C)c(S(=O)(=O)c2ccccc2C)c(OCCN(C)C)n1	0.6%	5.3%	4.7%	7.2%	-13.0%
CC(NC(=O)Nc1cc(Cl)ccc1Cl)c1c(-n2cccc2)sc2c1CCCC2 (configuration not stated)	·	·	·	·	-10.3%
Cc1cccc(CCNC(=O)c2ccc3c(c2)nc2n3CCCCC2)c1	·	·	·	·	-11.0%
COc1ccc(/C=C2/SC(=O)N(CCC(=O)Nc3ccc(S(=O)(=O)Nc4nccs4)cc3)C2=O)cc1	-0.8%	50.1µM*	14.2%	-9.9%	-12.5%
O=C1NC(=O)/C(=C/c2cccc3ccccc23)S1	?	?	-6.7%	-7.7%	-5.7%
CC(C)Oc1ccc(CNC(=O)C2=Cc3ccccc3OC2)cc1	·	·	·	·	-9.8%
CCCN(C(=O)c1cc2c(=O)oc3ccccc3c2s1)c1ccccc1C	·	·	·	·	-28.9%
COc1cnc(-c2ccccn2)nc1Oc1c(C)cccc1C	14.1µM*	-3.3%	-4.5%	-11.0%	-12.0%
O=C(CSc1nc2c(sc3ccccc32)c(=O)n1CCCN1CCOCC1)NCC1CCCO1 (configuration not stated)	2.2%	-8.9%	5.6%	3.5%	-4.8%
CC(=O)Oc1oc(-c2ccccc2)nc1C=Nc1ccc(N(C)C)cc1	35.2%	6.7%	17.7%	4.1%	25.1µM*
Cc1ccc2oc(=O)c(/C=C(\O)c3ccco3)nc2c1	214.4%	13.7%	100µM*	10.3%	?
O=C(O)C(Cc1c[nH]c2ccccc12)NS(=O)(=O)c1cccc(Cl)c1Cl (configuration not stated)	44.7µM*	-14.3%	10.6%	1.7%	0.7%
Cc1ccc(NC2=CC(=O)C(=O)c3ccccc32)cc1	10.0%	-22.1%	-1.1%	0.1%	25.1µM*
CC1=Nc2ccccc2/C1=C\c1nc(-c2ccc(F)cc2)oc1O	47.4%	25.6%	?	89.1µM*	28.2µM*
CC(C(=O)Nc1cccnc1)N1C(=O)c2ccccc2C1=O (configuration not stated)	1.3%	13.4%	11.5%	6.0%	-9.0%
COc1ccc2c(c1)CC/C(=C\Nc1ccc3c(c1)OCO3)C2=O	5.6%	10.3%	?	?	?
COc1cc(OC)c(NC2=CC(=O)C(=O)c3ccccc32)cc1Cl	-8.0%	-1.1%	-9.6%	-8.2%	17.8µM*
CC1(C)Cc2c(C#N)c(N)n(-c3ccccc3)c(=S)c2CO1	-1.3%	8.7%	2.1%	-1.1%	-10.0%
CN(C)c1ccc(Cc2cc3c(O)ccc(O)c3cc(Cc3ccc(N(C)C)cc3)c2=O)cc1	-5.5%	50.1µM*	10.2%	9.4%	?
CCOC(=O)c1c(C)sc(-c2c(-c3ccc(OC)c(F)c3)[nH]c3c2c(=O)[nH]c(=O)n3C)c1O	·	·	·	·	22.4µM*
CCN1CCN(Cc2c(O)ccc3c(C)c(-c4ccc(OC)cc4)c(=O)oc23)CC1	·	·	·	·	-0.3%
CCn1c(=O)c(C(=O)Nc2ccccc2C)c(O)c2ccccc21	2.2%	-5.7%	10.1%	2.9%	-14.4%
